# Compound activity from PubChem.
# HTT ATP protect – qHTS Multiplex Assay to Identify Dual Action Probes in a Cell Model of Huntington: Cytoprotection (ATP); PC12 HTT-Q103 induced, cytoprotection, ATP luminescence, 40 h; Potency, µM (highest dose often 56.4 µM), inactives show cytoprotection (ATP increase), actives largely listed as activators; 230,000 tested, 0.14% active; AID 1471, 2008; also: potency is read from the fitted curve at half-maximal effect; % of control where 0% means no effect; nearly all actives have a fitted effect of over 45% in size
#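 Compounds were screened for protection of PC12 cells against cell death after tebufenozide induction (100 nM final) of mutant Huntingtin exon 1 (Q103) fused to GFP.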
# HTT aggregate – qHTS Multiplex Assay to Identify Dual Action Probes in a Cell Model of Huntington: Aggregate Formation (GFP) | PC12 HttQ103-GFP aggregates, Acumen cytometry, 40 h | AID 1688, 2009 | Potency, µM (titrated, usually from 46.1 µM), without a hit: top-dose activity change, negative = inhibition, most hits filed as inhibitors | 220,000 tested, 1.1% active; also: potency is read from the fitted curve at half-maximal effect; % is scaled to controls: 0 for no effect and ±100 for the full control effect; nearly all actives have a fitted effect of over 60% in size
#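 Aggregates are detected as GFP objects 1–25 µm with signal 6 STDEV over background in lysates of induced PC12 cells. These carry Huntingtin exon 1 with 103 glutamines fused to GFP under an ecdysone promoter; compounds titrated.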
# HPGD inh – qHTS Assay for Inhibitors of HPGD (15-Hydroxyprostaglandin Dehydrogenase); 15-hydroxyprostaglandin dehydrogenase [NAD(+)] (Homo sapiens), P15428; purified HPGD, NADH fluorescence kinetic, PGE2 substrate; Potency, µM, for inactives: at the highest dose activity change, negative = inhibition, most hits filed as inhibitors; 150,000 tested, 4.3% active; active = well fitted inhibition curve with a large enough effect, not every such curve was filed as active; inconclusive = small, poorly fitted or top-dose-only effect, or another doubt; inactive = no such curve, though single readings can be large or run the other way; also: potency is read from the fitted curve at half-maximal effect; % is scaled to controls: 0 for no effect and ±100 for the full control effect
# Target sequence (P15428 whole entry, looked up): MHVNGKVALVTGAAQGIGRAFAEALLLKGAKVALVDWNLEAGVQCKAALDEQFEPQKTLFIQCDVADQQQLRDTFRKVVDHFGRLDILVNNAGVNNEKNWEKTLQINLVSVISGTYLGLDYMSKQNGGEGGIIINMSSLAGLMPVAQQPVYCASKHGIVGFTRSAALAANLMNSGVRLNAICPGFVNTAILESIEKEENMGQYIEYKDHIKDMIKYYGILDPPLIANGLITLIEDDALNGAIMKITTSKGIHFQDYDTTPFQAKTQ
#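 NADH formation kinetics: reaction with 30 uM PGE2 and 1 mM NAD+ (final), 20 nM enzyme, Tris-HCl pH 8 with Tween 20, after 15 min compound preincubation at room temperature. Fluorescence change, last versus first of five reads.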
# ALDH1A1 inh – qHTS Assay for Inhibitors of Aldehyde Dehydrogenase 1 (ALDH1A1). 220,000 tested, 7.3% active. Purified ALDH1A1, NADH fluorescence, propionaldehyde substrate. AID 1030, 2008. Potency, µM (series often up to 75.3 µM), for inactives: at the top dose activity, negative = inhibition, most hits filed as inhibitors; active = well fitted inhibition curve with a large enough effect, not every such curve was filed as active; inconclusive = small, poorly fitted or top-dose-only effect, or another doubt; inactive = no such curve, though single readings can be large or run the other way;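 also: potency is read from the fitted curve at half-maximal effect; plate controls were no enzyme wells and a reference inhibitor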
# RGS12 GoLoco inh – qHTS Assay for Inhibitors of RGS12 GoLoco Motif Activity (Red Fluorophore); 230,000 tested, 0.44% active; Potency, µM (top dose mostly 61.6 µM), inactives show at the highest dose activity, negative = inhibition, usual class: inhibitors; AID 880, 2007; Gai1:RGS12 GoLoco peptide FP, rhodamine, 10 min; active = well fitted inhibition curve with a large enough effect, not every such curve was filed as active; inactive = no such curve, though single readings can be large or run the other way; also: potency is read from the fitted curve at half-maximal effect; % is scaled to controls: 0 for no effect and ±100 for the full control effect; nearly all actives have a fitted effect of over 30% in size
# Target sequence (P63096 whole entry, looked up): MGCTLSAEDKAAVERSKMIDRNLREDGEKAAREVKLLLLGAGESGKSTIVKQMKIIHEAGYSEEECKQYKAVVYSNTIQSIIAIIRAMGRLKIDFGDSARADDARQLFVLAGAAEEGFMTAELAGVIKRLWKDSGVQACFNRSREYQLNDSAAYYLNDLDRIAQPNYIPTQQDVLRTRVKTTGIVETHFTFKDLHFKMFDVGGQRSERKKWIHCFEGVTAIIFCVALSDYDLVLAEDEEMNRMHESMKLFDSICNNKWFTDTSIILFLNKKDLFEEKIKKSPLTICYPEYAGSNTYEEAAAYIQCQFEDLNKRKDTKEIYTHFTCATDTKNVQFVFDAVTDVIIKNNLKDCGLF
# PNC assembly inh – High Content Assay for Compounds that inhibit the Assembly of the Perinucleolar Compartment; PC3M PTB-GFP, PNC prevalence imaging, 16 h; active compounds read low; activity change (PNC), negative = inhibition, % at 10 µM; 140,000 tested, 3.1% active;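 active = readout at or below -70, meaning at least 70% loss of cells showing the perinucleolar compartment, a nuclear body marking cancer cells; inconclusive = readout between -30 and a set limit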;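 also: plate controls were DMSO wells for no effect and camptothecin positive control wells for full effect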
#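 Compounds are pinned in duplicate onto adhered PC3M cells stably expressing GFP-tagged PTB and incubated 16 h at 37 C. Cells are then fixed, nuclei stained with Hoechst, and PNC-positive cells counted.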
# Active calls of the source: *; ? = inconclusive; nt = no result shown; [ ] = remark or other dose. Only some compounds are listed: those with a hit (about 11% of all), similar ones and a draw of the others. Unless noted, calls follow the shape of the dose curve; as a rule, active = well fitted curve in the direction sought with a large enough effect; inconclusive = small, poorly fitted or top-dose-only effect, or another doubt; inactive = no such curve, though single readings can be large; an effect the other way counts as inactive or inconclusive.
SMILES,HTT ATP protect,HTT aggregate,HPGD inh,ALDH1A1 inh,RGS12 GoLoco inh,PNC assembly inh
CC12CCC(=O)N1C(C(=O)OCC(=O)Nc1sccc1C#N)CS2 (configuration not stated),-4.9%[10 µM],-7.8%,-9.2%,-14.9%,33.6%,10.5
C[C@@H]1C=C(C(=O)N2CCOCC2)O[C@H](OCc2ccc(CO)cc2)C1,18.1%[10 µM],6.5%[9.22 µM],nt,-4.9%,-3.0%,nt
Cc1cccc(OCC(=O)NC(=S)Nc2ccc(S(=O)(=O)NC3CCCCC3)cc2)c1,-10.1%,-10.4%[9.22 µM],?,15.8µM*,4.1%,-22.6
Cc1ccc(NC(=O)CNC2CCS(=O)(=O)C2)cc1C (configuration not stated),-37.5%,0.6%,nt,15.8µM*,-20.5%,nt
COC(=O)[C@@H]1CC[C@H](C)[C@@H](c2ccc(C)cc2)N1C(=O)c1ccc(/C=N\OC[C@@H](O)[C@H]2O[C@H]3OC(C)(C)O[C@H]3[C@@H]2O)cc1,3.1%[10 µM],nt,nt,6.4%[13.5 µM],nt,nt
CCN(CC)CC(=O)NC12CC3CC(CC(C3)C1)C2,2.9%,-6.2%,-21.8%,7.2%,13.6%,-5.8
COc1ccc(C(=O)O)cc1Nc1cc(C)nc2ncnn12,3.3%,-7.6%,25.1µM*,-3.8%,-3.1%,8.6
CC(C)NC(=O)Cn1nnc(-c2ccc(Cl)cc2)n1,-16.9%[10 µM],12.6µM*,nt,10µM*,nt,30.2
O=C(CSc1nc2ccccc2s1)Nc1cc(S(=O)(=O)N2CCOCC2)ccc1Cl,-0.3%[1.9 µM],-13.5%,-31.3%,22.4µM*,52.3%,-1.5
CCC(=O)c1ccc(OCC(=O)c2ccc3c(c2)NC(=O)CO3)cc1,-3.8%[10 µM],-11.0%[9.22 µM],nt,3.5%,2.1%,nt
Cc1cc(C(=O)Oc2ccccc2C(=O)O)c(C)o1,-8.3%[0.074 µM],-14.8%,-5.4%,2.4%,-4.6%,-100.0*
COc1cccc(-c2nc(C(N)=O)c3[nH]c(=O)n(-c4cccc(Cl)c4)c3n2)c1OC,-2.0%,19.5%,-12.5%,5.8%,-7.3%,-4.3
O=C1C2C(C(=O)N1/N=C/c1ccc(N3CCCCC3)o1)C1C=CC2C12CC2 (configuration not stated),27.2%[10 µM],-5.9%,-16.7%,8.91µM*,-9.2%,-24.1
O=C(O)c1ccc(N=C2SCC(=O)N2Cc2ccccc2)cc1,-0.4%[10 µM],5.3%[9.22 µM],nt,12.6µM*,4.6%,nt
Cc1ccccc1OCC(=O)N1N=C(C(F)(F)F)CC1(O)C(C)(C)C (configuration not stated),-0.3%[10 µM],4.6%,-10.6%,14.1µM*,-13.6%,-3.1
CCOC(=O)c1ccc(COc2nc3ccccc3nc2-c2ccccc2NC(C)=O)o1,3.0%[10 µM],-1.3%,-13.2%,0.8%,-9.5%,-115.5*
O=C(c1ccco1)N1CCC2(CCCN(c3ccccc3)C2)CC1,-9.4%,nt,-2.2%,?,38.8%,nt
COc1cccc(-c2nccc(NC3CCNCC3)n2)c1,29.2%,nt,-3.5%,6.5%,-0.2%,nt
Cc1ccc(C(=O)NNC(=O)c2ccc(C)cc2)cc1,-34.9%,10.2%,nt,18.5%,1.9%,nt
CCCCNS(=O)(=O)c1ccc2nc(SCC(=O)Nc3cccc(F)c3)[nH]c2c1,nt,-3.0%,-3.0%,-15.1%,8.3%,-98.3*
N#CC1=C(SCC(N)=O)NC(=O)CC1c1cccc2ccccc12 (configuration not stated),-2.6%,nt,nt,nt,nt,nt
CC1(C)Cc2c(C#N)c(OCC(=O)c3ccc(Cl)cc3)nc(-c3ccoc3)c2CO1,-11.5%,27.5%,nt,0.398µM*,nt,-94.1*
COc1ccc(CN(CC2CCC(C(=O)O)CC2)C(=S)Nc2cc(C)ccc2C)cc1 (configuration not stated),?,2.6%,nt,3.55µM*,-10.9%,nt
Cc1cc(C)c(NC(=S)NC(=O)c2ccc(-c3ccccc3)cc2)c(C)c1,3.3%[10 µM],-32.5%,-7.7%,10µM*,0.5%,23.5
CC1CCCCC1NC(=O)C1CCN(C(=O)NC2CCCCC2)CC1 (configuration not stated),6.0%[10 µM],2.4%,-11.8%,-1.6%,-11.7%,?
SMILES,HTT ATP protect,HTT aggregate,HPGD inh,ALDH1A1 inh,RGS12 GoLoco inh,PNC assembly inh
COc1ccc(Nc2nc(-c3ccc4c(c3)NC(=O)CO4)cs2)cc1,-7.5%,?,nt,?,0.1%,nt
CCC1=Nc2cc(C(=O)NCc3ccco3)ccc2Sc2ccc(Cl)cc21,-54.8%[10 µM],3.8%,-27.3%,?,17.6%,-100.0*
O=C(CSc1cccc2cccc(Cl)c12)NCc1cccs1,26.0%[10 µM],-1.8%,10µM*,-4.7%,6.3%,?
CCCCCCOC1(c2ccccc2)OC(=O)c2ccccc21 (configuration not stated),21.7%,-2.9%,-11.4%,6.3%,-11.3%,-9.8
CCCCNS(=O)(=O)c1ccc2nc(SCC(=O)c3ccccc3OC)[nH]c2c1,-43.1%,18.7%,28.2µM*,?,6.6%,-5.7
CCCCNC(=S)N=Nc1c(O)n(Cc2ccccc2)c2ccccc12,2.1%[10 µM],?,nt,20µM*,nt,39.5
Cn1cccc1C(=O)N1CCC2(CCN(Cc3nccs3)CC2)CC1,8.2%,nt,-12.8%,-7.0%,28.3%,nt
Cc1ccc(C(=O)NC(=S)Nc2ccc(-c3ccc(CO)o3)cc2)cc1,-14.7%,9.9%,nt,?,-12.3%,nt
COc1ccc(Nc2cc(C)nc3nc(C)nn23)cc1Cl,-3.3%,2.6%,-26.6%,3.5%,-1.7%,33.0
CC(C)c1onc(C(=O)N2CCOCC2)c1[N+](=O)[O-],8.5%,1.0%,nt,0.1%,0.3%,nt
CN(C)C(=O)N1CCCC(C(=O)NCCc2ccccc2)C1 (configuration not stated),20.5%,6.4%,?,?,-1.6%,9.5
Cc1[nH]c(C(=O)N/N=C/c2ccc(C(=O)O)cc2)c(C)c1C(=O)N/N=C/c1ccc(C(=O)O)cc1,19.8%[10 µM],-11.4%,-12.2%,2.1%,21.7%,?
Cc1cccc(NC(=O)c2onc3c2CCCC3)n1,nt,-24.9%,-17.5%,22.4µM*,2.2%,58.3
CCOC(=O)N1CCN(C(=O)c2ccc3c(=O)n(-c4ccc(OC)cc4)c(=S)[nH]c3c2)CC1,-3.3%,13.0%,-4.0%,2.6%,2.4%,23.0
CC(=O)C1=C(C)NC(SCC(N)=O)=C(C#N)C1c1ccco1 (configuration not stated),-9.8%,-3.6%,nt,-11.5%,6.5%,nt
COc1ccc(O[C@H]2C=C[C@@H](c3ccccc3)O[C@@H]2CON=C(C)C)cc1,-6.7%[10 µM],nt,nt,3.3%[13.5 µM],nt,nt
COc1ccc(/C=C2\NC(=S)N(CC3CCCO3)C2=O)c(OC)c1 (configuration not stated),-21.7%,3.5%,-14.8%,1.26µM*,-2.3%,44.6
